About 2,000 (36%) of roughly 5,500 compounds were called active. Roughly 18% stayed inconclusive and do not appear here. No stated cut-off is given here; in the data, active means normalized growth mostly below about 0.91 (no sharp cut-off); inconclusive means no clear call, values can overlap the other calls; inactive means mostly above about 0.92. The list shows a part of the results.
Assay: chemical genetic growth profiling, strain panel (AID 1159580);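 further: tested at 20 µM; growth read once vehicle control cultures reached saturation at 30 °C; 1 = growth at the plate median or of vehicle wells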
Settings: growth OD

Measured: normalized growth

CC[C@H]1OC(=O)[C@H](C)[C@@H](O[C@H]2C[C@@](C)(OC)[C@@H](O)[C@H](C)O2)[C@H](C)[C@@H](O[C@@H]2O[C@H](C)C[C@H](N(C)C)[C@H]2O)[C@](C)(OC)C[C@@H](C)C(=O)[C@H](C)[C@@H](O)[C@]1(C)O
inactive: S. cerevisiae deletion strains, locus YAL013W, strain DEP1, stronger effect = lower value 0.992 | S. cerevisiae deletion strains, locus YBR021W, strain FUR4, stronger effect = lower value 1.01 | S. cerevisiae deletion strains, locus YBR229C, strain ROT2, stronger effect = lower value 0.989 | S. cerevisiae deletion strains, locus YCL029C, strain bik1, stronger effect = lower value 0.994 | S. cerevisiae deletion strains, locus YDL035C, strain GPR1, stronger effect = lower value 0.977 | S. cerevisiae deletion strains, locus YDL074C, strain BRE1, stronger effect = lower value 0.949 | S. cerevisiae deletion strains, locus YDL101C, strain DUN1, stronger effect = lower value 0.992 | S. cerevisiae deletion strains, locus YDL134C, strain PPH21, stronger effect = lower value 0.989 | S. cerevisiae deletion strains, locus YDL185W, strain tfp1, stronger effect = lower value 0.994 | S. cerevisiae deletion strains, locus YDL192W, strain arf1, stronger effect = lower value 0.966 | S. cerevisiae deletion strains, locus YDR101C, strain arx1, stronger effect = lower value 0.973 | S. cerevisiae deletion strains, locus YDR150W, strain NUM1, stronger effect = lower value 0.987 | S. cerevisiae deletion strains, locus YDR162C, strain NBP2, stronger effect = lower value 0.974 | S. cerevisiae deletion strains, locus YDR318W, strain mcm21, stronger effect = lower value 0.986 | S. cerevisiae deletion strains, locus YDR388W, stronger effect = lower value 0.986 | S. cerevisiae deletion strains, locus YDR502C, strain sam2, stronger effect = lower value 0.99 | S. cerevisiae deletion strains, locus YEL061C, strain CIN8, stronger effect = lower value 0.985 | S. cerevisiae deletion strains, locus YER110C, stronger effect = lower value 1.04 | S. cerevisiae deletion strains, locus YER155C, strain BEM2, stronger effect = lower value 0.987 | S. cerevisiae deletion strains, locus YER167W, strain BCK2, stronger effect = lower value 0.986 | S. cerevisiae deletion strains, locus YGL078C, strain dbp3, stronger effect = lower value 1.01 | S. cerevisiae deletion strains, locus YGL086W, strain mad1, stronger effect = lower value 0.969 | S. cerevisiae deletion strains, locus YGL248W, strain PDE1, stronger effect = lower value 0.986 | S. cerevisiae deletion strains, locus YGR078C, strain PAC10, stronger effect = lower value 0.991 | S. cerevisiae deletion strains, locus YGR135W, strain pre9, stronger effect = lower value 0.989 | S. cerevisiae deletion strains, locus YGR229C, strain SMI1, stronger effect = lower value 0.963 | S. cerevisiae deletion strains, locus YGR252W, strain gcn5, stronger effect = lower value 0.932 | S. cerevisiae deletion strains, locus YHR030C, strain SLT2, stronger effect = lower value 0.986 | S. cerevisiae deletion strains, locus YHR079C, strain IRE1 (second series), stronger effect = lower value 0.983 | S. cerevisiae deletion strains, locus YHR094C, strain hxt1, stronger effect = lower value 0.982 | S. cerevisiae deletion strains, locus YHR129C, strain ARP1, stronger effect = lower value 0.981 | S. cerevisiae deletion strains, locus YHR200W, strain rpn10, stronger effect = lower value 0.98 | S. cerevisiae deletion strains, locus YIL066C, strain RNR3, stronger effect = lower value 0.985 | S. cerevisiae deletion strains, locus YIL073C, strain SPO22, stronger effect = lower value 0.985 | S. cerevisiae deletion strains, locus YIL125W, strain kgd1, stronger effect = lower value 1.01 | S. cerevisiae deletion strains, locus YIR030C, strain dcg1, stronger effect = lower value 0.999 | S. cerevisiae deletion strains, locus YJL095W, strain BCK1, stronger effect = lower value 0.971 | S. cerevisiae deletion strains, locus YJL134W, strain LCB3, stronger effect = lower value 0.989 | S. cerevisiae deletion strains, locus YJL168C, strain set2, stronger effect = lower value 0.978 | S. cerevisiae deletion strains, locus YJL187C, strain SWE1 (second series), stronger effect = lower value 0.989 | S. cerevisiae deletion strains, locus YJR043C, strain POL32, stronger effect = lower value 0.958 | S. cerevisiae deletion strains, locus YJR075W, strain HOC1, stronger effect = lower value 0.954 | S. cerevisiae deletion strains, locus YKL009W, strain mrt4, stronger effect = lower value 0.997 | S. cerevisiae deletion strains, locus YKL068W, stronger effect = lower value 0.982 | S. cerevisiae deletion strains, locus YKL085W, strain MDH1 (second series), stronger effect = lower value 0.978 | S. cerevisiae deletion strains, locus YKL085W, strain MDH1, stronger effect = lower value 0.978 | S. cerevisiae deletion strains, locus YKL190W, strain CNB1, stronger effect = lower value 0.967 | S. cerevisiae deletion strains, locus YKR001C, strain vps1, stronger effect = lower value 0.999 | S. cerevisiae deletion strains, locus YLR039C, strain RIC1, stronger effect = lower value 0.979 | S. cerevisiae deletion strains, locus YLR058C, strain SHM2, stronger effect = lower value 0.987 | S. cerevisiae deletion strains, locus YLR102C, strain apc9, stronger effect = lower value 0.997 | S. cerevisiae deletion strains, locus YLR262C, strain YPT6, stronger effect = lower value 1.03 | S. cerevisiae deletion strains, locus YLR268W, strain sec22, stronger effect = lower value 0.987 | S. cerevisiae deletion strains, locus YLR330W, strain CHS5, stronger effect = lower value 0.992 | S. cerevisiae deletion strains, locus YLR342W, strain FKS1 (second series), stronger effect = lower value 0.956 | S. cerevisiae deletion strains, locus YLR371W, strain rom2, stronger effect = lower value 0.967 | S. cerevisiae deletion strains, locus YLR418C, strain cdc73, stronger effect = lower value 0.916 | S. cerevisiae deletion strains, locus YML016C, strain PPZ1, stronger effect = lower value 0.986 | S. cerevisiae deletion strains, locus YML032C, strain rad52, stronger effect = lower value 0.971 | S. cerevisiae deletion strains, locus YML124C, strain tub3, stronger effect = lower value 0.983 | S. cerevisiae deletion strains, locus YMR078C, strain ctf18, stronger effect = lower value 1 | S. cerevisiae deletion strains, locus YMR223W, strain ubp8, stronger effect = lower value 0.998 | S. cerevisiae deletion strains, locus YMR263W, strain SAP30, stronger effect = lower value 0.987 | S. cerevisiae deletion strains, locus YMR307W, strain GAS1, stronger effect = lower value 0.789 | S. cerevisiae deletion strains, locus YNL067W, strain RPL9B, stronger effect = lower value 0.983 | S. cerevisiae deletion strains, locus YNL128W, strain TEP1, stronger effect = lower value 0.979 | S. cerevisiae deletion strains, locus YNL153C, strain GIM3, stronger effect = lower value 0.983 | S. cerevisiae deletion strains, locus YNL233W, strain BNI4, stronger effect = lower value 0.982 | S. cerevisiae deletion strains, locus YNL250W, strain rad50, stronger effect = lower value 1 | S. cerevisiae deletion strains, locus YNL271C, strain bni1, stronger effect = lower value 1.01 | S. cerevisiae deletion strains, locus YNL298W, strain CLA4, stronger effect = lower value 1.02 | S. cerevisiae deletion strains, locus YNL307C, strain MCK1, stronger effect = lower value 1 | S. cerevisiae deletion strains, locus YNL322C, strain KRE1, stronger effect = lower value 0.987 | S. cerevisiae deletion strains, locus YNR052C, strain pop2, stronger effect = lower value 0.937 | S. cerevisiae deletion strains, locus YOL006C, strain TOP1, stronger effect = lower value 0.757 | S. cerevisiae deletion strains, locus YOL012C, strain htz1 0.325 | S. cerevisiae deletion strains, locus YOL147C, strain pex11, stronger effect = lower value 0.993 | S. cerevisiae deletion strains, locus YOR061W, strain CKA2, stronger effect = lower value 0.987 | S. cerevisiae deletion strains, locus YOR069W, strain VPS5, stronger effect = lower value 0.98 | S. cerevisiae deletion strains, locus YOR136W, strain idh2, stronger effect = lower value 1.01 | S. cerevisiae deletion strains, locus YOR144C, strain elg1, stronger effect = lower value 0.973 | S. cerevisiae deletion strains, locus YOR184W, strain ser1, stronger effect = lower value 0.991 | S. cerevisiae deletion strains, locus YOR316C, strain cot1, stronger effect = lower value 0.986 | S. cerevisiae deletion strains, locus YPL055C, strain LGE1, stronger effect = lower value 0.962 | S. cerevisiae deletion strains, locus YPL241C, strain CIN2, stronger effect = lower value 0.976 | S. cerevisiae deletion strains, locus YPR119W, strain clb2, stronger effect = lower value 0.975 | S. cerevisiae deletion strains, locus YPR141C, strain kar3, stronger effect = lower value 1.01 | S. cerevisiae deletion strains, locus YPR163C, strain tif3, stronger effect = lower value 0.955 | S. cerevisiae deletion strains, locus YPR167C, strain met16, stronger effect = lower value 0.996 | S. cerevisiae deletion strains, strain wtn01, stronger effect = lower value 0.964 | S. cerevisiae strains, strain wild type, stronger effect = lower value 0.982
